Rows were chosen to be rich in hits. Some 19% of all compounds tested hit in one or more screens of this group.
TDP1 cell noCPT: qHTS for Inhibitors of human tyrosyl-DNA phosphodiesterase 1 (TDP1): qHTS in cells in absence of CPT; DT40 Tdp1-/- hTDP1 cells, no CPT, ATP luminescence, 48 h; Potency, µM (doses to about 46.2 µM), inactives show at the top dose activity change, negative = growth inhibition, hits mostly inhibitors; actives 15% (n = 420,000); AID 686978, 2013; also: potency is read from the fitted curve at half-maximal effect; nearly all actives have a fitted effect of over 55% in size
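Camptothecin absent (DMSO only). Human TDP1-complemented DT40 knockout cells, 400 cells/well, 37 °C for minimum 48 hr; ATP measured via CellTiter-Glo, 30 min dark incubation, luminescence.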
DT40 TDP1 CPT: qHTS for Inhibitors of human tyrosyl-DNA phosphodiesterase 1 (TDP1): qHTS in cells in presence of CPT; chicken DT40 Tdp1-/-;hTDP1 cells + 20 nM CPT, ATP luminescence, 48 h; actives 12% (n = 420,000); Potency, µM (top dose mostly 46.2 µM), for the others: at the highest dose activity change, negative = growth inhibition, most hits filed as inhibitors; also: potency is read from the fitted curve at half-maximal effect; nearly all actives have a fitted effect of over 55% in size
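Cell growth measured by CellTiter-Glo luminescence after a minimum 48 h, 37 C compound exposure with 20 nM CPT in Tdp1-knockout DT40 cells stably expressing hTDP1, seeded 400/well; qHTS titration format.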
HT1080 IDH1KD tx: qHTS for induction of synthetic lethality in tumor cells producing 2HG: qHTS for the HT-1080-IDH1KD cell line; actives 2% (n = 360,000); Potency, µM (doses to about 46.1 µM), inactives show at the highest dose activity, negative = toxicity, actives largely listed as cytotoxic; HT-1080 IDH1 knockdown viability, ATP luminescence, 48 h; AID 686971, 2013;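 also: potency is read from the fitted curve at half-maximal effect; 0% = DMSO wells and -100% = cell-free medium wells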
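Knockdown cells (IDH1KD HT-1080) received compounds 2 h after plating at 750 cells/well and were kept 48 h at 37 °C in 5% FBS RPMI. A CellTiter-Glo luminescence read gave % activity for curve fitting.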
IL1B secr inh: qHTS for Inhibitors of Inflammasome Signaling: IL-1-beta AlphaLISA Primary Screen; AID 743279, 2014; actives 4.7% (n = 360,000); activity change, % at 57.5 µM; THP-1 LPS/ATP IL-1B secretion, AlphaLISA, 16 h; active compounds read low; in the data active = activity change below about -50%; inconclusive = mostly about -30% to -49%
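Secreted IL-1B measured by AlphaLISA bead assay after 16 h compound exposure of THP-1 cells; compounds (final up to 57.5 uM) added 1 h before LPS (250 ng/mL) and ATP (1.25 mM) stimulation; lower signal means less secretion.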
HT1080NT lethal: qHTS for induction of synthetic lethality in tumor cells producing 2HG: qHTS for the HT-1080-NT fibrosarcoma cell line; AID 686970, 2013; Potency, µM (titrated, usually from 46.1 µM), inactives show at the highest dose activity, negative = less viability, most hits filed as cytotoxic; actives 1.6% (n = 360,000); HT-1080-NT fibrosarcoma viability, CellTiter-Glo ATP luminescence, 48 h;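 also: NT is the 2HG producing partner of a matched IDH1 knockdown line; potency is read from the fitted curve at half-maximal effect; 0% = DMSO-treated cells and -100% = media-only wells without cells; nearly all actives have a fitted effect of over 55% in size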
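A 48-hour cytotoxicity screen used HT-1080-NT cells plated 2 hours before compound delivery. ATP-based CellTiter-Glo luminescence measured viability, normalized to DMSO and no-cell controls.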
* marks the source's active call; other numbers are inactive results. Unless noted, calls follow the shape of the dose curve; as a rule, active = well fitted curve in the direction sought with a large enough effect; inconclusive = small, poorly fitted or top-dose-only effect, or another doubt; inactive = no such curve, though single readings can be large; an effect the other way counts as inactive or inconclusive. Unless noted, % is scaled to controls: 0 for no effect and ±100 for the full control effect.

What do the screens show for `O=C(CSc1ncnc2c1nnn2Cc1ccccc1)NC1CCCC1`?
TDP1 cell noCPT: -2%; DT40 TDP1 CPT: 4%; HT1080 IDH1KD tx: 0%; IL1B secr inh: inconclusive; HT1080NT lethal: 10%

How did Cc1ccccc1/C=C/c1nc2ccccc2c(=O)n1Cc1ccccc1 do in these assays?
TDP1 cell noCPT: -2%; DT40 TDP1 CPT: 2%; HT1080 IDH1KD tx: 16%; IL1B secr inh: -3; HT1080NT lethal: 4%

Results for COc1cccc(C2CC(=O)Nc3cc4c(cc32)OCCO4)c1OC(C)C (configuration not stated) ?
TDP1 cell noCPT: inconclusive; DT40 TDP1 CPT: inconclusive; HT1080 IDH1KD tx: -20%; IL1B secr inh: 11; HT1080NT lethal: -9%

How did O=C(CN1C(=O)C2CCCCN2c2ccc(C(=O)N3CCCC3)cc21)NCc1ccccc1F (configuration not stated) do in these assays?
TDP1 cell noCPT: -18%; DT40 TDP1 CPT: inconclusive

How did CCOC(=O)c1c(NC(=O)CSc2nnnn2-c2ccccc2)sc2c1CC(C)(C)NC2(C)C do in these assays?
TDP1 cell noCPT: inconclusive; DT40 TDP1 CPT: 16µM*; HT1080 IDH1KD tx: 23µM*; IL1B secr inh: -62*; HT1080NT lethal: inconclusive

Results for C=C(C)C1CC=C(CN2CCC(O)CC2)CC1 (configuration not stated) ?
TDP1 cell noCPT: 1%; DT40 TDP1 CPT: -21%; HT1080 IDH1KD tx: 4%; IL1B secr inh: -3; HT1080NT lethal: 4%

How did CCCCC(CC)COC(=O)C(C#N)=C(c1ccccc1)c1ccccc1 (configuration not stated) do in these assays?
TDP1 cell noCPT: 18µM*; DT40 TDP1 CPT: inconclusive; HT1080 IDH1KD tx: inconclusive; IL1B secr inh: 8; HT1080NT lethal: -22%

Results for CCCC(=O)Nc1ccc(C(=O)COC(=O)c2cc(C)oc2C)cc1 ?
TDP1 cell noCPT: -23%; DT40 TDP1 CPT: -2%; HT1080 IDH1KD tx: 5%; IL1B secr inh: -13; HT1080NT lethal: 2%

How did CC(C)Oc1ccc(C(=O)Nc2ccc([N+](=O)[O-])cc2)cc1 do in these assays?
TDP1 cell noCPT: -25%; DT40 TDP1 CPT: inconclusive; HT1080 IDH1KD tx: -16%; IL1B secr inh: -12; HT1080NT lethal: 3%

What do the screens show for `CC1=C(C(=O)Nc2ccccc2)C(c2ccccc2C)n2ncc(C(=O)Nc3ccccc3)c2N1` (configuration not stated)?
TDP1 cell noCPT: -74%; DT40 TDP1 CPT: inconclusive

How did CN(c1ccc(S(=O)(=O)N2CCOCC2)cn1)C1CCCCC1 do in these assays?
TDP1 cell noCPT: 23µM*; DT40 TDP1 CPT: -62%; HT1080 IDH1KD tx: -7%; IL1B secr inh: 18; HT1080NT lethal: -1%

Results for CCCN(CC(=O)Nc1ccccc1C)C(=O)CCN1C(=O)c2cccc([N+](=O)[O-])c2C1=O ?
TDP1 cell noCPT: -19%; DT40 TDP1 CPT: 6%; HT1080 IDH1KD tx: -2%; IL1B secr inh: -51*; HT1080NT lethal: 1%

Results for COc1ccc(NC(=O)c2c(C)oc3ccc(O)c(CN4CCN(C)CC4)c23)cc1Cl ?
TDP1 cell noCPT: 18µM*; DT40 TDP1 CPT: 16µM*

How did COc1ccc(S(=O)(=O)N2CCN(C(=O)c3c(C)nn(-c4ccccc4)c3Cl)CC2)cc1 do in these assays?
TDP1 cell noCPT: 23µM*; DT40 TDP1 CPT: inconclusive; HT1080 IDH1KD tx: -7%; IL1B secr inh: -11; HT1080NT lethal: -5%

What do the screens show for `O=C(COC(=O)/C=C/c1ccc(F)cc1)Nc1cccc(S(=O)(=O)N2CCCC2)c1`?
TDP1 cell noCPT: inconclusive; DT40 TDP1 CPT: inconclusive; HT1080 IDH1KD tx: 3%; IL1B secr inh: 3; HT1080NT lethal: 3%

What do the screens show for `COc1ccccc1CNC(=O)c1cc(S(=O)(=O)N2CCOCC2)cn1C`?
TDP1 cell noCPT: -15%; DT40 TDP1 CPT: -1%; HT1080 IDH1KD tx: 2%; IL1B secr inh: -8; HT1080NT lethal: -1%

What do the screens show for `CC1(C(=O)NS(=O)(=O)c2cccc(F)c2)CCN1C(=O)CC1CCCCC1` (configuration not stated)?
TDP1 cell noCPT: -12%; DT40 TDP1 CPT: 0%; HT1080 IDH1KD tx: 7%; IL1B secr inh: 32; HT1080NT lethal: 10%

How did CC(C)(C)c1cc(CNC2CS(=O)(=O)C[C@@H]2O)cc(C(C)(C)C)c1O (some centres not stated) do in these assays?
TDP1 cell noCPT: 16µM*; DT40 TDP1 CPT: 15µM*; HT1080 IDH1KD tx: 2%; IL1B secr inh: -2; HT1080NT lethal: -2%

What do the screens show for `Cc1ccccc1OCc1ccc(-c2nc(C#N)c(NCc3cccnc3)o2)o1`?
TDP1 cell noCPT: 21µM*; DT40 TDP1 CPT: 15µM*

What do the screens show for `O=C(NCCc1ccc(Cl)cc1)c1cc(-c2ccccc2)n[nH]1`?
TDP1 cell noCPT: -12%; DT40 TDP1 CPT: inconclusive

What do the screens show for `CN(C)CC(O)CN1C(=O)NC(C)(C)C1=O` (configuration not stated)?
TDP1 cell noCPT: 4%; DT40 TDP1 CPT: 2%; HT1080 IDH1KD tx: 7%; IL1B secr inh: 5; HT1080NT lethal: 1%

How did COc1ccccc1OCc1n[nH]c(=S)n1Cc1ccccc1 do in these assays?
TDP1 cell noCPT: -2%; DT40 TDP1 CPT: 3%; HT1080 IDH1KD tx: -6%; IL1B secr inh: 42; HT1080NT lethal: -3%

What do the screens show for `COc1ccc(NC(=O)N(C)C[C@@H]2OCc3cnnn3CCCC(=O)N([C@@H](C)CO)C[C@H]2C)cc1`?
TDP1 cell noCPT: -23%; DT40 TDP1 CPT: -4%; HT1080 IDH1KD tx: -2%; IL1B secr inh: -9; HT1080NT lethal: 30%

How did C/C(=N\Nc1ccc(F)cc1F)c1ccc(N2CCOCC2)cc1 do in these assays?
TDP1 cell noCPT: inconclusive; DT40 TDP1 CPT: inconclusive; HT1080 IDH1KD tx: -16%; IL1B secr inh: 6; HT1080NT lethal: -18%

Results for CC(=O)N1CCN(S(=O)(=O)c2cccc(C(=O)OCc3cccc(F)c3)c2)CC1 ?
TDP1 cell noCPT: 23µM*; DT40 TDP1 CPT: inconclusive; HT1080 IDH1KD tx: 0%; IL1B secr inh: 26; HT1080NT lethal: -6%

What do the screens show for `Cc1ccc(NC(=O)Cc2ccsc2)cc1Cl`?
TDP1 cell noCPT: -29%; DT40 TDP1 CPT: inconclusive; HT1080 IDH1KD tx: 0%; IL1B secr inh: -8; HT1080NT lethal: 9%

Results for O=C(Nc1ccc2oc(=O)ccc2c1)c1ccc(-c2cccc([N+](=O)[O-])c2)o1 ?
TDP1 cell noCPT: 7.3µM*; DT40 TDP1 CPT: 8.2µM*; HT1080 IDH1KD tx: 8.2µM*; IL1B secr inh: 6; HT1080NT lethal: 10µM*

What do the screens show for `CCOc1ccc(C(C(=O)NC2CCCCC2)N(CCOC)C(=O)c2snc(C(N)=O)c2N)cc1` (configuration not stated)?
TDP1 cell noCPT: -14%; DT40 TDP1 CPT: 24%; HT1080 IDH1KD tx: 0%; IL1B secr inh: 8; HT1080NT lethal: 5%
